# PubChem BioAssay AID623868 (Vanderbilt High Throughput Screening Facility, 2012)
# Out of some 2,100 compounds screened, about 760 (36%) were called active. These entries were drawn from the full list. Unmarked numbers belong to inactive results.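 How the source made its calls: active means thallium-flux fluorescence traces judged by eye to show enhanced or reduced glutamate response, manual score 1 or -1, so both directions (some results past the limit were not filed as active); inactive means the rest, including fluorescent or raised-baseline compounds.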
# Experiment: thallium influx changes without GIRK channels – cell-based, HEK-293 rmGlu8, no GIRK, thallium flux, counter-screen for GIRK activator project, confirmation (AID 623868);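 further: extra codes mark interference with 3 for fluorescent and 4 for baseline rise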
# Conditions: thallium flux fluorescence, at 10 µM, actives lie on both sides, codes: 1 enhancer, -1 blocker, 0 none, thallium stimulus containing EC20 glutamate
row,Structure (SMILES),manual score
1,O=C(COC(=O)C1CC2C=CC1C2)Nc1ccc2c(c1)OC(F)(F)O2 (centres undefined),0
2,CC1=CC(=O)OC1Cc1ccncc1 (centres undefined),0
3,COc1cccc(CNCCNC(=O)c2ccco2)c1OC,0
4,Cc1cccc(C(=O)NC(=S)Nc2ccccc2C(F)(F)F)c1,1 (active)
5,CC(Sc1nnnn1C)C(=O)Nc1ccc(Oc2ccccc2)cc1 (centres undefined),0.5
6,CCc1ccc2c(c1)c(N=NC1=NC(=O)CS1)c(O)n2C,1 (active)
7,CC(C)OC(=O)CC12CN3CN(C1)CC(CC(=O)OC(C)C)(C3)C2=O,0
8,Cc1cccc(S(=O)(=O)Nc2cccc3c2C(=O)c2ccccc2-3)c1,1 (active)
9,CCOC(=O)CN(C(=O)CSc1nnc(Cc2ccccc2)n1-c1ccc(C)cc1)c1ccccc1,0
10,Fc1ccc(NC(=S)Nc2ccccc2OC(F)F)cc1Cl,0
11,CCn1c(N)c(C(=O)NCc2ccco2)sc1=S,0
12,Cc1onc(-c2ccccc2)c1C(=O)NNC(=S)NC(=O)c1ccc(Br)cc1,1 (active)
13,Cc1ccc(CN2C3=NCCCN3c3ccccc32)cc1,0
14,CCCn1c(=O)c2ccccc2n2c(SCc3nc4ccccc4s3)nnc12,-1 (active)
15,O=C(Nc1ccc(O)c(-c2nc3ccccc3s2)c1)C1=COCCO1,0
16,CCn1nc(C(=O)OCC(=O)c2c[nH]c3ccccc23)c2ccccc2c1=O,-1 (active)
17,CCC1(C)Cc2c(sc3[nH]c(=S)n(Cc4ccccc4)c(=O)c23)CO1 (centres undefined),1 (active)
18,O=C1NC(=S)SC1=C1CCCCCC1,1 (active)
19,CC1CC(C)CN(C(=S)Nc2ccc(SC(F)F)cc2)C1 (centres undefined),0
20,COC(=O)CSc1nc2ncccc2[nH]1,0
21,CCOc1ccc(N2C(=O)c3ccccc3C2O)cc1 (centres undefined),0
22,CCc1cc(C(=O)NNC(=S)Nc2cc(C)ccc2C)cs1,1 (active)
23,Cn1c(=O)c(NCCO)c2c3c(cccc31)C(=O)c1ccccc1-2,3
24,CN1C(=O)c2oc3ccccc3c(=O)c2C1c1ccccn1 (centres undefined),0
25,O=c1cc(Cn2ccnc2)c2cc3c(cc2o1)CCC3,0
26,O=P(CCCCCCCCCP(=O)(c1ccccc1)c1ccccc1)(c1ccccc1)c1ccccc1,-0.5
27,O=C(NC(=S)NCCc1ccccc1)c1ccco1,1 (active)
28,CC1CCN(CC(O)COC2CCC(C(C)(C)C)CC2)CC1 (centres undefined),0
29,CC1(C)NC(=O)N(CC(O)COc2ccc(-c3ccc(C#N)cc3)cc2)C1=O (centres undefined),0
